Mtb FBA inh: Mtb fructose-bisphosphate aldolase inhibition | purified M. tuberculosis FBA, fluorescence read-out | inhibition, % at 1 µM | actives 2.3% (n = 360,000) | AID 588726; in the data active = inhibition above about 27%
Target sequence (P9WQA3 whole entry, looked up): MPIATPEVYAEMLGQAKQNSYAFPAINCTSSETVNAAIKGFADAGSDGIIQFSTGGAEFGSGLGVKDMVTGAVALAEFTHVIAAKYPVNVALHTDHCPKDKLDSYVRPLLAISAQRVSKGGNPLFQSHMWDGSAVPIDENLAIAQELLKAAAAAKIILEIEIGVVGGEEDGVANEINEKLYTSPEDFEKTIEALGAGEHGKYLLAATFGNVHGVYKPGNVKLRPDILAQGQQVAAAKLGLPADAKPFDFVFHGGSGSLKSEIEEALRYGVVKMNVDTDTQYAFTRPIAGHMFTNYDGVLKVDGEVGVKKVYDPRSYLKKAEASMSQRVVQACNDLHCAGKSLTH
PrPC TRFRET: cell surface PrPC inhibition, primary TR-FRET screen; TR-FRET read-out; inhibition, % at 13.8 µM; actives 0.43% (n = 370,000); AID 720596; in the data active = inhibition above about 24%
SARS 3CLpro inh-1: SARS-CoV 3CLpro protease inhibition; P0C6X7; recombinant SARS-CoV 3CLpro, quenched FRET peptide cleavage; AID 1706; actives 0.14% (n = 290,000); inhibition, % at 6 µM; in the data active = inhibition above about 12%
GDH-TPI counter: inhibits GDH-TPI coupling enzymes, artifact for Mtb FBA screen | AID 588335 | inhibition, % at 4.8 µM | GDH-TPI coupled enzyme counterscreen, NADH absorbance | actives 1.2% (n = 360,000); in the data active = inhibition above about 30%
BH1578 lux ind: inducers of Vibrio cholerae quorum light production without autoinducers | V. cholerae BH1578 lux reporter, luminescence, 6 h | activation, % at 18.7 µM | actives 0.16% (n = 350,000); in the data active = activation mostly above about 9.7%, no sharp cut-off
SARS 3CLpro inh-2: confirmation of SARS coronavirus 3C-like protease inhibitors | inhibition, % at 6 µM | actives 36% (n = 380) | shares compounds with SARS 3CLpro inh-1 | QFRET protease activity assay, 3CLpro; in the data active = inhibition above about 13%
Large screens that a line does not name were inactive (follow-up assays come after a bar, where shown). Rows were chosen to be rich in hits. Some 3.9% of all compounds tested hit in one or more screens of this group.

COc1cc(NS(=O)(=O)c2ccc(NC(=S)NC(=O)c3ccc(F)cc3)cc2)nc(OC)n1	SARS 3CLpro inh-1 12 | SARS 3CLpro inh-2 inactive
CCCCOc1ccc(N=Cc2cccs2)cc1	none
Clc1ccccc1Nc1nc(-c2cccnc2)cs1	SARS 3CLpro inh-1 14 | SARS 3CLpro inh-2 inactive
O=C(NCc1ccco1)C(c1ccco1)N(CCc1ccccc1)C(=O)Cn1nnc2ccccc21 (stereo unspecified)	SARS 3CLpro inh-1 26 | SARS 3CLpro inh-2 28
CN1c2ccccc2C(O)=C(C(=O)Nc2ccccc2)S1(=O)=O	none
Cc1cc(Cl)ccc1NC(=O)CSc1n[nH]c(N)n1	none (no result: SARS 3CLpro inh-1)
Nc1[nH]c(C(=O)c2ccccc2)c(-c2ccc(O)cc2)c1C(=O)NCCc1c[nH]c2ccccc12	none (no result: Mtb FBA inh, SARS 3CLpro inh-1, GDH-TPI counter, BH1578 lux ind)
O=C(COC(=O)CCc1c[nH]c2ccccc12)NC(c1ccccc1)c1ccccc1	SARS 3CLpro inh-1 13.1 | SARS 3CLpro inh-2 inactive
Cc1ccc(/C=C/C(=O)c2cc(Br)ccc2OC(=O)c2ccco2)cc1	SARS 3CLpro inh-1 23.1 | SARS 3CLpro inh-2 32.4
C[C@@]12C(=O)N(c3cccc(F)c3)C(=O)N1[C@H](c1ccc(F)cc1)[C@@H]1C(=O)N(C3CCCCC3)C(=O)[C@@H]12	SARS 3CLpro inh-1 13.5 (no result: PrPC TRFRET) | SARS 3CLpro inh-2 inactive
COc1ccc(C2Nc3ccccc3NC3=C2C(=O)CC(C)(C)C3)c(OC)c1OC (stereo unspecified)	none
Cc1ccc(C(=O)C2=C(O)C(=O)N(Cc3cccnc3)C2c2ccc(OC(C)C)cc2)o1 (stereo unspecified)	SARS 3CLpro inh-1 12.6 | SARS 3CLpro inh-2 inactive
Cc1ccc(S(=O)(=O)Nc2cc(-c3ccccc3)nn2C)cc1Cl	SARS 3CLpro inh-1 13.6 | SARS 3CLpro inh-2 inactive
COCCNC(=O)C(c1ccccc1)N(Cc1cccs1)C(=O)Cn1nnc2ccccc21 (stereo unspecified)	SARS 3CLpro inh-1 23 | SARS 3CLpro inh-2 21
Cc1ccccc1NC1=C/C(=N\S(=O)(=O)c2ccc(C(=O)O)cc2)c2ccccc2C1=O	SARS 3CLpro inh-1 15.8 | SARS 3CLpro inh-2 inactive
COCCNC(=O)C(c1ccc(C)o1)N(C(=O)Cn1nnc2ccccc21)c1ccccc1 (stereo unspecified)	SARS 3CLpro inh-1 14 | SARS 3CLpro inh-2 inactive
O=C(N/N=C\c1ccc(COc2ccc([N+](=O)[O-])cc2)o1)c1cccc(Cl)c1	none
Nc1ncc(Br)cc1S(=O)(=O)Nc1cc(C(F)(F)F)cc(C(F)(F)F)c1	SARS 3CLpro inh-1 22.6 | SARS 3CLpro inh-2 15.2
O=C(CN1CCN(C(=O)c2ccc(-c3nc4ccccc4s3)o2)CC1)Nc1ccc(F)cc1	none (no result: SARS 3CLpro inh-1)
COc1ccc(/C=C(/NC(=O)c2ccccc2)C(=O)NCc2ccncc2)cc1	none
CCC1CCC(N2CCN(c3ccc([N+](=O)[O-])cc3)CC2)CC1 (stereo unspecified)	SARS 3CLpro inh-1 13 | SARS 3CLpro inh-2 inactive
COc1ccc(C(C(=O)NCCC(C)C)N(CCN2CCOCC2)C(=O)Cn2nnc3ccccc32)c(OC)c1 (stereo unspecified)	none
CCc1cc2c(=O)c(-c3nc4ccccc4n3C)coc2c(CN2CCCCC2)c1O	none
CCCCOc1ccc(C(=O)Oc2cccnc2)cc1	SARS 3CLpro inh-1 19 | SARS 3CLpro inh-2 14
COc1ccccc1CCNC(=O)C(=O)NCC1OCCN1S(=O)(=O)c1ccc2c(c1)OCCO2 (stereo unspecified)	SARS 3CLpro inh-1 12.9 | SARS 3CLpro inh-2 inactive
O=C(OC12CCCN(C1)/C(=C/c1cccc(Cl)c1)C2)C1CCCCC1 (stereo unspecified)	none (no result: Mtb FBA inh, SARS 3CLpro inh-1, GDH-TPI counter, BH1578 lux ind)
O=C(O)CSCC(=O)N(Cc1ccccc1)c1nc(-c2ccccc2)c(-c2ccccc2)s1	SARS 3CLpro inh-1 12 | SARS 3CLpro inh-2 inactive
Cc1nc(N2CCC(C)CC2)c2c(C)c(C(=O)Nc3ccc4c(c3)OCCO4)sc2n1	SARS 3CLpro inh-1 14.2 | SARS 3CLpro inh-2 inactive
O=C(Cn1nnc2ccccc21)c1ccc(Cl)cc1	SARS 3CLpro inh-1 35 | SARS 3CLpro inh-2 35
N#Cc1cc2c(nc1SCC(=O)O)CCCCC2	none
CCCc1ccc(-c2cc(NC(=O)CSc3nnc(N)s3)n(-c3ccccc3)n2)cc1	none
CCC(=O)N1CCC1(C)C(=O)Nc1nccs1 (stereo unspecified)	none (no result: SARS 3CLpro inh-1)
NC(=O)c1cccc(-c2csc(C(O)c3cccc(Cl)c3)n2)c1 (stereo unspecified)	none (no result: SARS 3CLpro inh-1)
Cc1ccc(C(=O)N2CCN(c3nc4ccccc4n3C)CC2)cc1	none
Cc1ccc(Nc2nc(N)c([N+](=O)[O-])c(N3CCOCC3)n2)cc1C	SARS 3CLpro inh-1 13 | SARS 3CLpro inh-2 inactive
COC(=O)Cc1nnn2c1CC(OC)c1ccccc1-2 (stereo unspecified)	none (no result: Mtb FBA inh, SARS 3CLpro inh-1, GDH-TPI counter, BH1578 lux ind)
Cc1ccc(C(=O)N2CCCCC2)cc1S(=O)(=O)N1CCOCC1	none
Cc1nn(CCC(=O)NNC(=O)NCc2ccccc2)c(C)c1[N+](=O)[O-]	none (no result: Mtb FBA inh, SARS 3CLpro inh-1, GDH-TPI counter, BH1578 lux ind)
CCC(C)(C)NC(=O)C(c1cccn1C)N(C(=O)Cn1nnc2ccccc21)c1ccc(NC(C)=O)cc1 (stereo unspecified)	SARS 3CLpro inh-1 46 | SARS 3CLpro inh-2 50
CN(Cc1ccc(F)cc1)S(=O)(=O)c1nnc(NC(=O)c2ccccc2Br)s1	SARS 3CLpro inh-1 12.7 | SARS 3CLpro inh-2 inactive
O=C(N/N=C/c1cccc(F)c1)c1c(O)c2ccccc2[nH]c1=O	none
COc1ccc(N2CCc3c(C)nc4c(OC)cccc4c32)cc1	none
CCc1nnc(NS(=O)(=O)c2ccc(NC(=O)/C=C/c3ccccc3Cl)cc2)s1	SARS 3CLpro inh-1 13 | SARS 3CLpro inh-2 inactive
O=C1C(=Cc2ccccc2O)SC(=S)N1CCCN1CCOCC1	none (no result: SARS 3CLpro inh-1)
O=C(O)c1ccccc1NS(=O)(=O)c1ccc(NNC(=S)Nc2ccc(OC(F)F)cc2)c([N+](=O)[O-])c1	SARS 3CLpro inh-1 12.5 | SARS 3CLpro inh-2 inactive
Cc1ccc(C(=O)Nc2sc3c(c2C(=O)O)CCCCC3)o1	none
Cc1nc(-c2ccc(S(=O)(=O)N3CCN(c4ccccc4)CC3)cc2)co1	SARS 3CLpro inh-1 12.4 | SARS 3CLpro inh-2 inactive
O=C(NCc1ccco1)C(c1cccs1)N(Cc1ccccc1)C(=O)Cn1nnc2ccccc21 (stereo unspecified)	SARS 3CLpro inh-1 20 | SARS 3CLpro inh-2 29
CCOC(=O)c1c(C)n(S(=O)(=O)c2ccc(C)cc2)c2ccc(O)c(C(=O)O)c12	SARS 3CLpro inh-1 13.0 | SARS 3CLpro inh-2 inactive
CCN(c1ccccc1)S(=O)(=O)c1nnc(NC(=O)c2ccccc2OC)s1	SARS 3CLpro inh-1 12.7 (no result: BH1578 lux ind) | SARS 3CLpro inh-2 inactive
COc1ccc(/C=C2\CC3(OC(=O)c4ccccc4)CCCN2C3)cc1 (stereo unspecified)	none (no result: Mtb FBA inh, SARS 3CLpro inh-1, GDH-TPI counter, BH1578 lux ind)
Cc1ccc2nc(C)cc(C(=O)OCC(=O)Nc3cccnc3Cl)c2c1	none

Screening results as filed in PubChem.
